# Data from PMC5540273 (PLoS ONE, 2017).
# What was measured:
# Settings in all cases: concentration: 1 μM, replicates: in singlicate; n = 1
# [1] = tested on: T1, MEK5
# T1 construct: gene MAP2K5
# [2] = tested on: T2, MEK6
# T2 construct: gene MAP2K6
# [3] = tested on: MELK
# [4] = tested on: MERTK
# [5] = tested on: MET
# [6] = tested on: T3, MINK
# T3 construct: gene MINK1
# [7] = tested on: MKK7
# [8] = tested on: MKNK1
# [9] = tested on: MKNK2
# [10] = tested on: T4, MLCK
# T4 construct: gene MYLK3
# [11] = tested on: T5, MLK1
# T5 construct: gene MAP3K9
# [12] = tested on: MLK2
# [13] = tested on: MLK3
# [14] = tested on: MRCKA
# [15] = tested on: T6, MRCKB
# T6 construct: gene CDC42BPB
# [16] = tested on: MST1R
# [17] = tested on: T7, MST1
# T7 construct: gene STK4
# [18] = tested on: T8, MST2
# T8 construct: gene STK3
# [19] = tested on: T9, MST3
# T9 construct: gene STK24
# [20] = tested on: MST4
# 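Also: KINOMEscan kinase panel screen.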
SMILES,%Inh [1],%Inh [2],%Inh [3],%Inh [4],%Inh [5],%Inh [6],%Inh [7],%Inh [8],%Inh [9],%Inh [10],%Inh [11],%Inh [12],%Inh [13],%Inh [14],%Inh [15],%Inh [16],%Inh [17],%Inh [18],%Inh [19],%Inh [20]
COc1ccc(-c2coc3ccc(-c4nnc(SCc5ccc(OC)c(C(F)(F)F)c5)o4)cc23)cc1,4%,0%,20%,11%,13%,26%,14%,0%,1%,0%,14%,0%,0%,0%,0%,0%,32%,11%,17%,0%
CN1CCN(Cc2cccc(-c3ccc4c(Nc5ccc(Oc6ccccc6)cc5)ccnc4c3)c2)CC1 [GW578342],100%,0%,16%,0%,5%,9%,7%,8%,51%,1%,4%,5%,4%,0%,0%,35%,12%,0%,3%,0%
O=C(Nc1n[nH]c2nc(-c3ccc(O)cc3)ccc12)C1CC1 [SB-710363],81%,0%,46%,8%,0%,72%,0%,43%,54%,57%,0%,0%,0%,0%,0%,0%,0%,0%,0%,9%
Cc1cccc(Nc2nc(N[C@H]3CCNC3)ncc2C(N)=O)c1.Cl [GSK2197149],99.8%,50%,20%,37%,0%,76%,4%,0%,51%,24%,92.9%,4%,86%,0%,0%,0%,43%,0%,31%,36%
CN(C)S(=O)(=O)c1cc(-c2ccc3nccc(-c4cccc(S(N)(=O)=O)c4)c3c2)cnc1N [GSK1669921],56%,0%,0%,33%,0%,19%,0%,0%,4%,0%,0%,22%,0%,0%,0%,32%,20%,2%,5%,6%
COc1ccc(Nc2nccc(N3CCC(NC(=O)Nc4cccc(OC)c4)C3)n2)cc1 (stereo not shown) [GSK1379742],46%,0%,7%,19%,0%,0%,0%,3%,0%,0%,0%,0%,25%,11%,0%,9%,0%,31%,0%,0%
COc1ccc(Nc2nccc(NCCNC(=O)c3cc4ccccc4s3)n2)cc1 [GSK1379896],33%,0%,0%,24%,0%,2%,0%,0%,0%,0%,0%,0%,14%,21%,6%,40%,0%,24%,0%,0%
CCCCc1nn2ncccc2c1-c1ccnc(Nc2ccc(N3CCN(C)CC3)cc2)n1 [GW684941],98.9%,0%,0%,56%,8%,43%,0%,9%,64%,0%,0%,5%,0%,19%,17%,45%,0%,0%,1%,0%
